Compound activity as filed in PubChem BioAssay.
Compounds with a hit are over-represented: about 2% of the library has one in this group of screens.
LEDGF integ inh = blockers of LEDGF/p75-dependent integrase strand transfer – biochemical, TR-FRET, high throughput, primary screen | hit rate 0.64% among 370,000 | inhibition, % at 3.7 µM | TR-FRET IN-LEDGF/p75 DNA integration, Eu/Cy5 | AID 743269, 2014 | HIV-1 integrase (with human LEDGF/p75);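 active = inhibition above the screen-wide mean plus 3 SD, cut at about 13% in these data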;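 also: signal is the Cy5 over europium emission ratio at 671 and 618 nm; 0% = plate median of compound wells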
Rin1-Abl PPI inh = inhibitors of Rin1-Abl protein binding, primary screen, biochemical, TR-FRET. hit rate 0.4% among 360,000. inhibition, % at 7.35 µM. Tyrosine-protein kinase ABL1 (Homo sapiens) + Ras and Rab interactor 1 (Homo sapiens), …. AID 588664, 2011; in the data active = inhibition above about 5%, passing the limit was not always enough
MBD2 inh = inhibitors of MBD2 binding to methylated DNA, primary screen, biochemical, TR-FRET, DNA-binding domain, human; AID 686964, 2013; inhibition, % at 4.4 µM; MBD2 binding to methylated oligonucleotide; hit rate 0.31% among 370,000; in the data active = inhibition above about 13%
Target sequence (Q9UBB5 whole entry, looked up, the tested form may be a part): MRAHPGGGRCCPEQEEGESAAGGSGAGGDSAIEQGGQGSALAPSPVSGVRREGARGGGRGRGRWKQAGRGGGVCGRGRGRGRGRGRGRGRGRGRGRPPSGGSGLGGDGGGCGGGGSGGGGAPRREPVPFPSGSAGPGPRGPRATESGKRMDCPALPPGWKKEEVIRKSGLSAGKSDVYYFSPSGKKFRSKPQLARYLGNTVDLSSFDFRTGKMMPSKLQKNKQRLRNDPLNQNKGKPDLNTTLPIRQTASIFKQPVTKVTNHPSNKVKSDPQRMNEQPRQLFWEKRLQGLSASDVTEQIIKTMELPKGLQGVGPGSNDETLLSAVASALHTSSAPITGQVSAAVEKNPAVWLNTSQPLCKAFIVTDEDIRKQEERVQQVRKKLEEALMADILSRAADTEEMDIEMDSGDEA
UHRF1 MBD2 ctr = UHRF1 methylated DNA binding inhibitors, primary screen, counter-screen for MBD2 inhibitor project, biochemical, TR-FRET, human UHRF1, single concentration; UHRF1 binding to methylated oligo; inhibition, % at 4.4 µM; hit rate 0.75% among 370,000; AID 687016, 2013;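 also: UHRF1 SRA domain binding a hemimethylated CpG hairpin DNA probe; 0% = median of test compound wells and 100% = reference inhibitor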
TCR CD3 inh = inhibitors of human TCR-CD3 interaction, primary screen, biochemical, fluorescence, TAMRA-labeled TCR probe. inhibition, % at 9.4 µM. hit rate 0.37% among 360,000. AID 651800, 2012; in the data active = inhibition above about 19%;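 also: recombinant mutant TCR 2C K166C tagged with TAMRA read by polarization; 0% = receptor in buffer alone and 100% = receptor with positive control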
UHRF1 DNA bind = UHRF1 methylated DNA binding inhibitors, counter-screen for MBD2 inhibitor project, biochemical, TR-FRET, human UHRF1. shares compounds with MBD2 inh. UHRF1 binding to methylated oligonucleotide. inhibition, % at 4.4 µM. hit rate 25% among 1,000;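 also: UHRF1 SRA domain binding a labeled hemimethylated CpG hairpin DNA; 0% = vehicle only and 100% = reference inhibitor with vehicle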
MBD2 DBD conf = inhibitors of MBD2 binding to methylated DNA, confirmation, biochemical, TR-FRET, DNA-binding domain, human; shares compounds with MBD2 inh; TR-FRET MBD2-DBD binding to methylated oligonucleotide; inhibition, % at 4.4 µM; hit rate 26% among 1,000; AID 720531, 2013; in the data active = inhibition above about 14%
Active calls of the source: *; · = no result shown. Rule as the data show it, unless noted: active = inhibition above about 21%; inactive = the rest.

SMILES	LEDGF integ inh	Rin1-Abl PPI inh	MBD2 inh	UHRF1 MBD2 ctr	TCR CD3 inh	UHRF1 DNA bind	MBD2 DBD conf
Cc1ccc2c(nc3s/c(=C\c4ccc(-c5ccccc5C(=O)O)o4)c(=O)n32)c1C	10.6	-0.2	14.8*	34.3*	-1.7	14.9	5.1
O=C(COC(=O)c1cccnc1)Nc1ccccc1	1.0	3.4	3.6	7.4	-0.4	·	·
CCCc1ccc(S(=O)(=O)NCc2nnc(SC)n2C)cc1	-4.0	-1.8	7.7	5.3	5.3	·	·
COC(=O)C1=C(C)N(Cc2ccc(C(F)(F)F)cc2)C(=NCc2ccc(C(F)(F)F)cc2)NC1c1ccccc1C(F)(F)F (stereo not drawn)	-1.0	·	1.9	-1.5	-2.3	·	·
Cc1cc(C=O)c(C)n1-c1cc(C(=O)O)cc(C(=O)O)c1	13.2	2.4	13.8*	49.2*	9.9	39.3*	10.8
O=C(Nc1ccc(N2CCN(Cc3ccccc3Cl)CC2)cc1)c1cccnc1	-3.3	-0.1	14.8*	0.5	-4.5	6.0	3.6
C/C(=N\NC(=O)c1cc(-c2ccncc2)nc2ccccc12)c1ccc(N2CCOCC2)cc1	-0.1	-0.7	0.2	0.4	7.4	·	·
O=C(CN1C(=O)NC2(CCc3ccccc32)C1=O)NCc1cccc(C(F)(F)F)c1 (stereo not drawn)	-4.4	1.7	-4.8	-1.1	0.2	·	·
CC(=O)C1=C(O)C(=O)N(c2ccc(O)cc2)C1c1ccccc1 (stereo not drawn)	-7.6	-2.0	22.4*	-2.0	3.8	6.2	0.9
CCCCCCSc1ccc([C@H]2N[C@@](Cc3ccccc3)(C(=O)OC)[C@H]3C(=O)N(C)C(=O)[C@@H]23)cc1	7.9	1.9	14.0*	20.3	0.7	7.2	2.5
Cc1ccccc1OCCC(=O)Nc1ccc(S(=O)(=O)N2CCCC2)cc1	-1.2	-0.3	1.5	0.4	-0.5	·	·
CC(=O)Nc1ccc(S(=O)(=O)CC(=O)CS(=O)(=O)c2ccc(NC(C)=O)cc2)cc1	-1.9	5.6	14.3*	0.7	5.0	5.5	-0.6
Cc1cccc(NC(=O)Cc2ccc(-c3ccccc3)cc2)n1	3.6	-1.9	-6.2	0.0	4.4	·	·
Cc1nnc(SCC(=O)NC(C)(C)C)n1NCc1c(F)cccc1Cl	3.1	-0.3	-2.1	1.9	-5.5	·	·
O=C(Nc1ccc(N2CCOCC2)cc1)c1csc([C@@H]2O[C@H](CO)[C@H](O)[C@H](O)[C@H]2O)n1	3.3	-2.7	-3.6	3.1	-5.0	·	·
O=C(N=Nc1c(O)n(Cc2ccccc2)c2ccccc12)c1ccc(O)cc1	2.8	-4.5	41.4*	2.4	-5.8	4.1	0.1
COc1cccc(CN(C)C(=O)C2CC(=O)N(c3ccc4c(c3)OCCO4)C2)c1 (stereo not drawn)	-1.1	-0.7	-7.0	-3.2	4.7	·	·
COc1ccccc1CCNC(=O)CSc1nc(=O)[nH]c2c1CCC2	-2.8	-1.2	23.1*	0.3	4.0	3.5	3.9
Brc1ccc2c(c1)-c1ccccc1C1=NCCN12	-2.6	-2.8	12.9	-10.8	-4.3	·	·
CC(=O)Nc1ccc(SCCCC(=O)c2ccccc2)cc1	-0.4	3.1	0.7	-1.7	9.4	·	·
O=C(CSc1nc2[nH]c(=O)cc(O)c2s1)Nc1nncs1	-2.9	2.9	22.6*	2.3	-0.2	7.5	2.8
CCCCn1c(N)c(N(CC(C)C)C(=O)C(C)SCc2nc3sc(C)c(C)c3c(=O)[nH]2)c(=O)[nH]c1=O (stereo not drawn)	-2.2	-1.4	20.4*	0.1	-6.9	5.9	0.0
Cc1nc2nc(C)c(NS(=O)(=O)c3ccc4c(c3)CCCC4)c(=O)n2[nH]1	3.4	1.7	1.9	2.4	2.9	·	·
CCC(C)C(NC(=O)OCc1ccccc1)C(=O)NC(Cc1ccc(O)cc1)C(=O)OC (stereo not drawn)	-2.1	0.1	-2.3	0.9	10.9	·	·
Nc1cc(=O)[nH]c(SCC(=O)Nc2ccc(S(=O)(=O)N3CCCCC3)cc2)n1	2.2	6.2	-1.7	2.3	-2.6	·	·
SMILES	LEDGF integ inh	Rin1-Abl PPI inh	MBD2 inh	UHRF1 MBD2 ctr	TCR CD3 inh	UHRF1 DNA bind	MBD2 DBD conf
O=C(c1ccc(N2CCOCC2)cc1[N+](=O)[O-])N1CCOCC1	-5.9	2.3	13.9*	3.6	-2.7	2.8	-1.6
COc1ccc2c(c1)c(/C=N/Nc1ccc(C(=O)O)cc1)c(C)n2C	6.6	0.8	14.6*	0.4	11.1	6.8	1.9
COc1cccc(CNC(=O)C2(C)Oc3ccccc3NC2=O)c1 (stereo not drawn)	1.1	-0.7	60.8*	1.9	-4.2	7.4	1.0
Cc1ccc(-n2nc3c(N4CCC(C(=O)NCCc5ccco5)CC4)nnc(C)c3c2C)cc1	2.1	-0.8	15.9*	5.9	3.9	1.4	4.5
CCOC(=O)N1CCN(C(=O)C[C@@H]2C[C@@]3(C(=O)OC)CCCCC=C3N(CCc3ccc(OC)c(OC)c3)C2=O)CC1	0.4	·	8.4	1.3	0.6	·	·
CCOC(=O)C1=C(COC(=O)C2CC(=O)N(c3ccc(C)cc3)C2)NC(=O)NC1C (stereo not drawn)	5.2	1.1	14.2*	36.8*	-5.8	2.4	0.5
O=C(c1cccc(C(=O)N2CCN(c3ncccn3)CC2)c1)N1CCN(c2ncccn2)CC1	-6.0	6.3	2.3	1.1	-2.6	·	·
O=C1C=C(c2ccc(-c3ccccc3)cc2)C[C@@H](c2ccc(F)cc2)C1	0.3	1.3	-7.1	-1.4	-4.5	·	·
CCCC(=O)Nc1ccc(NC(=O)CCc2ccccc2)cn1	-3.4	5.0	68.7*	4.2	-3.1	7.2	5.0
COc1cccc(Nc2nc(Nc3ccc(Cl)c(C(=O)O)c3)nc(C)c2[N+](=O)[O-])c1	0.6	1.2	7.8	4.6	1.6	·	·
C[C@@H]1CN([C@H](C)CO)C(=O)c2cc(NS(=O)(=O)c3ccccc3)ccc2O[C@@H](C)CCCCO[C@@H]1CN(C)Cc1ccc(Cl)c(Cl)c1	-0.7	·	-2.9	0.0	-5.9	·	·
CCCc1nnc(NC(=O)CCC(=O)N2CCN(c3ccccn3)CC2)s1	-0.2	-7.1	14.2*	18.9	-6.0	7.9	3.6
Cc1ccc(-n2c(SCC(=O)Nc3ccccc3-c3ccccc3)nnc2-c2ccccc2)cc1	-1.1	·	-1.6	-5.2	·	·	·
Cc1ccc(CNC(=O)c2nnn(-c3cccc(C)c3)c2N)cc1	10.2	0.6	14.5*	27.8*	0.8	6.2	1.8
Cc1ccc(C(=O)O)cc1-c1ccc(/C=C2/NC(=O)N(c3ccccc3)C2=O)o1	9.3	-2.1	14.0*	43.0*	10.4	29.7*	10.7
Cc1ccc2oc(C(=O)N(C)CCC(O)c3ccccc3)c(C)c2c1 (stereo not drawn)	4.4	0.8	-1.4	4.5	-7.1	·	·
CCN(Cc1ccccc1)S(=O)(=O)c1c(C)[nH]c(C)c1C(=O)N1CCCCC1	-1.4	0.7	14.2*	-0.1	-1.0	2.4	5.0
